FECH inh = inhibitors of human ferrochelatase, primary screen, biochemical, purified FECH, Ni-mesoporphyrin absorbance; 20,000 compounds, 3.3% hits; calls only at 10 µM (by protocol); Ferrochelatase, mitochondrial (Homo sapiens), P22830; Ni-mesoporphyrin absorbance 550 nm;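 active = enzyme reaction rate more than 3 SD below the solvent-only control wells on the same plate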;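 also: lower slope than DMSO wells means FECH inhibition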
Target sequence (P22830 whole entry, looked up): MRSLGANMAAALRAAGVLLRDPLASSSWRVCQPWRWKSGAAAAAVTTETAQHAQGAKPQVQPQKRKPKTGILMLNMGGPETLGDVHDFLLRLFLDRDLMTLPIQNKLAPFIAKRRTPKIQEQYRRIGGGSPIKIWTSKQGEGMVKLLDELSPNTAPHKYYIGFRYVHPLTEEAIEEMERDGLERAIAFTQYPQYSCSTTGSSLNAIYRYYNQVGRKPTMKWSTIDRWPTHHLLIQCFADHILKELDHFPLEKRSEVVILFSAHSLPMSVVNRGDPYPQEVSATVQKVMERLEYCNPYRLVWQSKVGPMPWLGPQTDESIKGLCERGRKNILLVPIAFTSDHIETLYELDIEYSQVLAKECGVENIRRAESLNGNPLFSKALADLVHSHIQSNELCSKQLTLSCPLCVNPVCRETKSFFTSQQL
Calls only; - = inactive; + = active, no number. The sample as a whole holds a higher share of hits than the screen did.

SMILES | FECH inh
COC(=O)CN(C)Cc1nc(-c2cccc(Cl)c2)oc1C | -
COC(C)c1ccc(-c2cc(C(=O)O)cc(S(=O)(=O)N3CCOCC3)c2)cc1 (configuration not stated) | -
CCCc1cc(=O)n2[nH]c(CNc3cccc(OC)c3)nc2n1 | +
CNC(=O)CC1CCN(CCC(C)SC)CC1 (configuration not stated) | -
CCOC(=O)C1CCN(S(=O)(=O)c2cc3c(cc2Cl)NC(=O)CO3)CC1 | -
CCCc1nc2nc[nH]n2c(=O)c1NC(=O)Nc1ccc(C)c(F)c1 | -
COc1ccc(Nc2cc(C)nc(Nc3ccc(NC(=O)c4ccc(OC)cc4)cc3)n2)cc1 | -
CCCc1cc(=O)n2[nH]c(CNc3ccc(C)c(C)c3)nc2n1 | +
Cc1ccc(C2=CC(c3ccc(F)cc3)n3nc(NC(=O)c4ccccc4)nc3N2)cc1 (configuration not stated) | -
O=C(NC1CCCC1)c1nc[nH]c1C(=O)NCc1ccccc1 | -
C=CCn1c(=O)oc2ccc(C(=O)N3CCN(CC)CC3)cc21 | -
CCC(C)N(Cc1cccnc1)C(=O)c1ccc2nc(C)[nH]c2c1 (configuration not stated) | -
COc1ccc(S(=O)(=O)N2CC(=O)N(Cc3ccccc3)C(C)(C(=O)NC3CCCCC3)C2)cc1 (configuration not stated) | -
Cc1nc2nc(N(C)S(=O)(=O)c3ccc(Cl)cc3)nn2c(C)c1Cl | -
O=C(NCCC1COc2ccccc2O1)c1ccc(NCC2CC2)nc1 (configuration not stated) | -
O=C(Nc1nc2n(n1)C(c1c(F)cccc1Cl)C=C(c1ccc(Cl)cc1)N2)c1cccnc1 (configuration not stated) | +
CCN(CCNC(=O)C1CCN(c2ccc(-c3ccccc3)nn2)CC1)Cc1ccccc1 | +
COc1ccc(Cl)cc1C(=O)Nc1cc(C)nn1-c1ncnc2c1cnn2-c1ccccc1 | -
C=Cc1ccc(Cn2c(=O)c3cnc(-c4ccc(OC)cc4)nc3n(CC)c2=O)cc1 | -
Cc1noc(C)c1CCn1c(=O)c2cnc(-c3cccs3)nc2n(C)c1=O | -
Cc1ccc(C2=CC(c3c(F)cccc3Cl)n3nc(NC(=O)c4cccc(Cl)c4)nc3N2)cc1 (configuration not stated) | -
O=C(NCc1ccccc1)c1nc[nH]c1C(=O)N1CCCCC1 | -
CC(C)n1cnc2nc(CSc3ccccc3NC(=O)c3cccc(F)c3)cc(=O)n21 | +
CC(C)CCNC(=O)c1nc[nH]c1C(=O)N1CCC(O)(c2ccc(Cl)cc2)CC1 | -
CC(C)n1cnc2nc(CSc3ccccc3NC(=O)COc3ccccc3F)cc(=O)n21 | +
SMILES | FECH inh
Cc1ccccc1NCc1nc2nc3c(c(=O)n2[nH]1)CCC3 | +
CCc1ccc2c(c1)-c1ccccc1S(=O)(=O)N2CC(=O)Nc1cc(C)ccc1C | +
COC(=O)c1cc(NC(=O)CN2c3ccc(F)cc3-c3ccccc3S2(=O)=O)cc(C(=O)OC)c1 | +
COc1ccccc1CN(Cc1cccnc1)C(=O)c1sc(C)nc1C | -
Cc1ccc(C(=O)Nc2nc3n(n2)C(c2ccc(F)cc2)C=C(c2ccccc2)N3)cc1 (configuration not stated) | -
CCCC(=O)Nc1cccc(C(=O)NCCc2nc(C)cc(C)n2)c1 | -
CCc1cc(Sc2ccccc2NC(=O)c2cccc(F)c2)n2ncnc2n1 | -
O=C(c1c(F)cccc1F)N1CCN(S(=O)(=O)c2cc3c4c(c2)CCN4C(=O)CC3)CC1 | -
CCCc1cc(Sc2ccc(NC(=O)Nc3ccc(OC)c(OC)c3)cc2)n2ncnc2n1 | -
COc1nc(OC)nc(-c2c[nH]c3ccc(C)cc23)n1 | -
CC(C)C(=O)Nc1nc2n(n1)C(c1ccc(Cl)cc1)C=C(c1ccccc1)N2 (configuration not stated) | -
COc1cccc(CC2(C(=O)O)CCN(c3ccc(Cl)cn3)CC2)c1 | -
Cc1nc(CCNC(C)Cn2cncn2)nc2c1CCCC2 (configuration not stated) | -
CCn1ccc(-c2c(-c3ccccc3)ncn2C(c2nccn2C)C2CC2)n1 (configuration not stated) | -
Cc1ccc(NCc2cc(=O)n3[nH]c(NCc4ccc(F)cc4)nc3n2)cc1C | -
CCOc1ccc(NC(=O)CN2CCCN(Cc3ccc(Cl)cc3)S2(=O)=O)cc1 | +
Cc1ccc(Cl)cc1NCc1nc2nc3c(c(=O)n2[nH]1)CCC3 | +
CCn1c(=O)n(Cc2cccc(Cl)c2)c(=O)c2cnc(-c3ccc(OC)cc3)nc21 | +
O=C(Nc1nc2n(n1)C(c1ccccc1)C=C(c1ccccc1)N2)c1ccc(Cl)cc1 (configuration not stated) | -
COc1ccccc1NC(=O)CN1CCN(Cc2ccc(F)cc2Cl)S1(=O)=O | -
CCCc1cc(Sc2ccc(NC(=O)c3cccc(F)c3)cc2)n2ncnc2n1 | +
CCOc1ccc(S(=O)(=O)NCc2nc3cccnc3n2Cc2ccccc2OC)cc1 | -
CCc1ncc(C(=O)NCCC(=O)Nc2ccc(C)cc2C)cn1 | -
CCCn1cnnc1CNC(=O)CC1C(=O)Nc2c(C)cc(C)cc21 (configuration not stated) | -
O=C(Nc1nc2n(n1)C(c1ccc(Cl)cc1)C=C(c1ccccc1)N2)c1cccnc1 (configuration not stated) | +
SMILES | FECH inh
COc1ccc(N2C(=O)CCS2(=O)=O)cc1S(=O)(=O)N(Cc1ccccc1)c1ccccc1 | -
CCn1ccnc1-c1nccn1Cc1ccccc1OC | -
CCc1ccc2c(c1)-c1ccccc1S(=O)(=O)N2CC(=O)Nc1ccc2c(c1)OCO2 | -
CCc1c(C)nc2ncnn2c1Sc1ccccc1NC(=O)COc1ccc(C)cc1 | -
COCCn1c(CNS(=O)(=O)c2ccc(CC(C)C)cc2)nc2cccnc21 | +
O=C(CN1CCN(Cc2ccccc2Cl)S1(=O)=O)NCc1ccccc1Cl | -
CCNc1ncc(C(=O)N2CCCC(OCc3cccnc3)C2)cn1 (configuration not stated) | -
COc1ccc(C(=O)Nc2ccccc2SCc2cc(=O)n3c(ncn3C(C)C)n2)cc1OC | -
CN1CCNC(=O)C1CC(=O)NCCc1nccc(-c2ccccc2)n1 (configuration not stated) | -
Cc1ccccc1-c1nc2nc(CNc3cccc(Cl)c3C)cc(=O)n2[nH]1 | -
COc1cc(C(=O)Nc2ccc(Nc3nc(C)cc(N(C)C)n3)cc2)cc(OC)c1OC | -
Cc1ccc(NC(=O)CN2CCN(Cc3cc(C)ccc3C)S2(=O)=O)cc1 | -
COc1cc(C)ccc1-c1c(-c2ccccc2)ncn1C1CCCN(C(C)=O)C1 (configuration not stated) | -
COc1ccc(S(N)(=O)=O)cc1-c1noc(C2CCCCC2)n1 | -
Cc1nn(-c2ccc(F)cc2)c(C)c1C(=O)N1CCn2c(C(N)=O)cnc2C1 | -
CCc1ccc(NCc2cc(=O)n3[nH]c(NCc4ccc(Cl)cc4)nc3n2)cc1 | -
CCN1CCN(c2nc(Nc3ccccc3C)c3cnn(-c4ccccc4)c3n2)CC1 | -
CCOC(=O)Cn1c(=O)n(-c2ccc(F)cc2)c2nc(-c3ccccc3)nc(C(N)=O)c21 | -
C/C=C/Cc1nnc(C(=O)N2CCCC(CO)(CC(C)C)C2)o1 (configuration not stated) | -
COc1ccc(C)cc1NC(=O)CN1C(=O)CC(c2ccc(Br)s2)=Nc2ccccc21 | -
Cc1cc(CC(=O)N2CCc3c(nc(-c4ccncc4)nc3N(C)C)C2)on1 | -
Cn1c(=O)n(Cc2ccccc2F)c(=O)c2cnc(-c3cccs3)nc21 | -
Cc1ccc(-c2ccc(N3CCC(C(=O)NCCCN(C)Cc4ccccc4)CC3)nn2)cc1 | -
CCNc1nc(C)c(C(=O)N[C@H]2C[C@@H](C(=O)OC)N(C)C2)s1 | -
Cc1ccc(-c2nnc(-c3nc(NCc4cccnc4)c4ccccc4n3)o2)cc1 | -
O=C(CN1CCN(Cc2ccc(F)cc2Cl)S1(=O)=O)Nc1ccccc1Cl | -
O=c1ccc(-c2ccccc2)nn1CCn1cnc(-c2ccccc2)c1C1CC1 | -
O=C(CN1CCN(Cc2ccccc2Cl)S1(=O)=O)Nc1ccc(F)cc1 | -

Bioassay records as filed in PubChem.
